Results taken from PubChem BioAssay AID504652 (National Center for Advancing Translational Sciences (NCATS), 2011).
Where “and” joins values, the source holds several entries; their conditions need not be identical. Equal entries are not always repeated. The whole screen tested about 360,000 compounds, of which about 11,000 (3.1%) were called active. No stated cut-off is given here; in the data, active means activity change below about -30%; inactive means the rest. The full list was thinned out, with actives kept by preference. Where a structure was tested more than once in an assay, its records may differ in their call.

Biological target: D(1A) dopamine receptor (Homo sapiens) (UniProt P21728)
Sequence (P21728 whole entry, looked up): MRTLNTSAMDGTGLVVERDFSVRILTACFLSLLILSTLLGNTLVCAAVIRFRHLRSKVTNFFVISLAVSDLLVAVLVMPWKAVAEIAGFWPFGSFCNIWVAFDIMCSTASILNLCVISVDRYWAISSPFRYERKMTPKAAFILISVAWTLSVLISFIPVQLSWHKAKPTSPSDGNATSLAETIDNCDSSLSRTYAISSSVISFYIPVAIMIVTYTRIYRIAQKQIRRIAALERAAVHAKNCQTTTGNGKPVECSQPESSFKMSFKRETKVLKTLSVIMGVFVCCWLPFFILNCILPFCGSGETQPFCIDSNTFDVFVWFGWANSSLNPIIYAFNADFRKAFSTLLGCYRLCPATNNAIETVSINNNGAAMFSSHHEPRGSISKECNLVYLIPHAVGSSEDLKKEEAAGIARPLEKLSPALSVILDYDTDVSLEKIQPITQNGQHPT
Assay: Antagonist of Human D 1 Dopamine Receptor: qHTS
Conditions: HEK293 TREx D1 cells, calcium flux, dopamine EC80; at 10 µM; stronger effect = lower value
Method in brief: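 Compound effects on dopamine-evoked calcium signalling were measured in tetracycline-induced HEK293 Trex D1 cells. Dopamine at EC80 followed a 180 s compound pre-read, and fluorescence was tracked kinetically for 180 s more.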
On the % scale 0 is the no-effect control and ±100 the full control effect.

Compound	activity change, negative = inhibition
Cc1ccccc1-c1n[nH]c(=S)n1/N=C/c1ccc(-c2ccccc2Br)o1	-0.652% (inactive)
O=C(Nc1ccc(F)cc1)C(=O)c1cn(CC(=O)N2CCOCC2)c2ccccc12	0.328% (inactive)
Cc1cccc(CS(=O)(=O)c2ncc(Cl)c(C(=O)Nc3ccc(F)cc3)n2)c1	-44.7% (active)
CCOc1ccc(C2C(C(=O)Nc3ccc(Cl)cc3)=C(C)Nc3nc(C(F)(F)F)nn32)cc1 (centres undefined)	10.7% (inactive)
COc1ccc(C(=O)C2CCCN(C(=O)c3cnsn3)C2)c(C)c1 (centres undefined)	22.1% (inactive)
OCCC1CN(Cc2ccc(Oc3ncccn3)cc2)CCN1CCc1ccccc1 (centres undefined)	-6.31% (inactive)
Cc1ccc(C2c3[nH]c4ccccc4c3CCN2C(=O)c2cccc(C)c2)cc1 (centres undefined)	-0.549% (inactive)
O=C(NCc1ccc(Cl)cc1)c1ccc2c(c1)nnn2C1CCCC1	-8.94% (inactive)
O=C(C1=C(O)C(=O)N(Cc2ccccc2)C1c1ccco1)c1ccco1 (centres undefined)	-36.2% (active)
CCCn1nc(Oc2nc(NC(C)C)nc(N(C)C)n2)ccc1=O	-79.5% (active)
COc1ccc2cc(C(=O)NCC3CCCO3)[nH]c2c1 (centres undefined)	-7.79% (inactive)
CCn1nc(C)c(NC(=O)/C=C/c2ccc(OC)c(COc3ccc(Br)cc3)c2)c1C	-39.8% (active)
OCCC1CN(Cc2cccc(O)c2)CCN1CCc1ccccc1 (centres undefined)	-42.3% (active)
Cn1nnnc1SCCCNCc1ccc(Cl)cc1	-11.8% (inactive)
Cc1cc(Cl)ccc1OCCCC(=O)Nc1cccc(-n2cnnn2)c1	-32.2% (active)
Cc1ccc(Cn2c(=O)n(-c3ccc(C)cc3)c(=O)c3c2c2cc(C)ccc2n3C)cc1	-3.86% (inactive)
Cc1ccc2c(=O)c(C(=O)c3ccc(Cl)cc3)cn(CC(=O)NC3CCCCC3)c2n1	-2.17% (inactive)
O=C(CCl)Nc1ccc(Sc2ccc(NC(=O)CCl)cc2)cc1	-33.1% (active)
CCOc1ccccc1C(=O)NCc1ccc2c(c1)CCN2C(=O)c1ccc(F)cc1	-20.6% (inactive)
CCc1cc2c(cc3c(=O)n(CC(=O)NCCc4ccc(OC)c(OC)c4)ncn32)s1	-0.482% (inactive)
Cc1ccc(-c2cc(C(F)(F)F)c(C#N)c(SCC(=O)Nc3ccccc3)n2)cc1	-36.2% (active)
Cc1ccccc1OCC(=O)Nc1ccc(N2CCN(C(=O)C(C)C)CC2)c(Cl)c1	-31% (active)
Cc1ccc(C(=O)Nc2cc3c(cc2N2CCCC2)n(C)c(=O)c(=O)n3C)cc1	16% (inactive)

Compound	activity change, negative = inhibition
Cc1ccc(O)c(NC(=O)CCS(=O)(=O)c2nc(-c3ccc4c(c3)OCO4)cc(C(F)(F)F)n2)c1	-20.8% (inactive)
COc1cc(OC)cc(-c2nc3nc(C)c(CCC(=O)Nc4ccc(C)cc4)c(C)n3n2)c1	-10.7% (inactive)
Cc1cc(NC(=O)CC(C)C)cc(-c2nc3ncccc3o2)c1O	13.5% (inactive)
Cc1csc2nc(COC(=O)c3ccc(NC(=O)COc4ccccc4F)cc3)cc(=O)n12	-26.3% (inactive)
COc1ccc(-c2nnc(SCC(=O)Nc3ccc(C(C)C)cc3)nc2-c2ccc(OC)c(OC)c2)cc1OC	-19.7% (inactive)
O=C(CC(c1cccs1)N1Cc2ccccc2C1=O)Nc1ccc(F)cc1F (centres undefined)	4.94% (inactive)
CCOc1ccc(C(=O)Nc2ccc(S(=O)(=O)NCC3CCCO3)cc2)cc1OCC (centres undefined)	-38.2% (active)
O=C(NCc1ccco1)c1sc2cccc(F)c2c1Cl	-46.1% (active)
Cc1ccc(NS(=O)(=O)c2ccc3c(c2)n(C)c(=O)c(=O)n3C)c(C)c1	3.25% (inactive)
CCn1nc(C)cc1C(=O)N1CCCC(C(=O)c2cccc(OC)c2)C1 (centres undefined)	0.174% (inactive)
Cc1ccc(O)c(NC(=S)NC(=O)COc2ccc(Br)cc2)c1	-46.3% (active)
CC(=O)c1sc(NC(=O)CCN2C(=O)C3CC=CCC3C2=O)nc1-c1ccccc1 (centres undefined)	2.17% (inactive)
CC(=O)c1ccc(NC(=O)CSc2c(C(C)C)cnc3c2c(=O)n(C)c(=O)n3C)cc1	1.89% (inactive)
COc1ccc(N2CCN(C(=O)CSCc3nc(-c4ccccc4Cl)oc3C)CC2)cc1	-24.8% (inactive)
CCCN(CCC)C(=O)C1CCCN(c2ncnc3c2nc2n3CCCCC2)C1 (centres undefined)	11.5% (inactive)
COc1ccc2cc(CNc3ccc(OC)c(OC)c3)c(=O)n(CC(=O)Nc3ccccc3F)c2c1	-14.2% (inactive)
Cc1ccc(Cn2ncc3c4sc(C)cc4n(C)c3c2=O)c(C)c1	7.1% (inactive)
COc1ccc2[nH]c(C)c(CCN(Cc3cccs3)C(=S)Nc3ccccc3OC)c2c1	-1.49% (inactive)
CCOC(=O)COc1nc(C)cc(C(F)(F)F)c1C#N	-9.55% (inactive)
O=C(CC1NCCNC1=O)Nc1cc(Cl)cc(Cl)c1 (centres undefined)	4.63% (inactive)
CC(C)OCCCn1c(SCC(=O)c2ccccc2)nc2c(sc3ccccc32)c1=O	4.36% (inactive)
CC(=O)NC1=NN(C(C)=O)C(C)(c2ccc(Cl)s2)S1 (centres undefined)	2.68% (inactive)
CCc1ccc(C(=O)CC2(O)C(=O)N(CCc3ccccc3)c3ccc(Br)cc32)cc1 (centres undefined)	6.36% (inactive)

Compound	activity change, negative = inhibition
CC(=O)N1CCCc2cc(S(=O)(=O)N3CCC(C(=O)NCc4ccc(C)cc4)CC3)ccc21	12.1% (inactive)
CN(CC1CCCO1)S(=O)(=O)c1ccc(C(=O)Nc2ccc(F)cc2)cc1 (centres undefined)	-41.6% (active)
COc1ccc(OC)c(-n2nnc3c(sc4nc(C)c(Br)c(C)c43)c2=O)c1	-6.84% (inactive)
CCN(C(=O)CN1C(=O)/C(=C/c2ccc(F)cc2)SC1=S)C1CCS(=O)(=O)C1 (centres undefined)	6.56% (inactive)
CC1CCc2noc(NC(=O)c3ccc([N+](=O)[O-])cc3)c2C1 (centres undefined)	-19.9% (inactive)
CCOC(=O)c1cc2c(=O)n3ccccc3nc2n(CC2CCCO2)c1=NC(=O)c1ccccc1F (centres undefined)	7.85% (inactive)
Cc1ccc(C(=O)N/C(=C/c2cccs2)C(=O)N2CCCCC2)cc1	-1.28% (inactive)
COc1ccc(/C=C/C(=O)Nc2c(C)nn(C)c2C)cc1COc1ccc(Br)cc1	9.14% (inactive)
CCc1cc2c(cc3c(=O)n(CC(=O)N4CCN(c5cc(Cl)ccc5C)CC4)nc(CC)n32)s1	-29.5% (inactive)
CC(=O)N1CCCc2cc(S(=O)(=O)N3CCCC(C(=O)N4CCN(c5cccc(Cl)c5)CC4)C3)ccc21 (centres undefined)	-14.3% (inactive) and -32% (active)
O=C(C1CCCO1)N1CCC(c2nc3ccccc3[nH]2)CC1 (centres undefined)	-12.2% (inactive)
O=C(NCCCN1CCOCC1)c1ccccc1NS(=O)(=O)c1ccc(Br)cc1	-0.557% (inactive)
N#CN1CCC(NS(=O)(=O)c2cccc(F)c2)C1 (centres undefined)	-5.93% (inactive)
CCOc1ccccc1NC(=O)CSc1ncc(S(=O)(=O)c2ccc(C(C)(C)C)cc2)c(=O)[nH]1	10.4% (inactive)
O=c1[nH]c2cc(Br)ccc2n2cccc12	17.9% (inactive)
CC1CCN(c2nc3ccc(C(=O)N4CCN(c5ccccc5)CC4)cc3s2)CC1	4.36% (inactive)
CCc1ccc(CNCc2c(C(=O)O)n(Cc3ccc(F)cc3Cl)c3cc(OC)ccc23)cc1	6.05% (inactive)
O=C(c1ccc2c(c1)N(Cc1ccc(Cl)cc1)C(=O)c1ccccc1S2(=O)=O)N1CCCCC1	5.67% (inactive)
O=S(=O)(NCC(c1ccccc1)N1CCc2ccccc21)c1ccccc1 (centres undefined)	6.46% (inactive)
COc1ccc(S(=O)(=O)N2CCN(c3ccc(F)cc3)CC2)cc1-c1noc(C)n1	-9.63% (inactive)
COc1ccccc1NC(=O)c1oc2ccccc2c1NC(=O)C(C)C	-5.69% (inactive)
O=C1/C(=C/c2ccc(F)cc2)SC(=S)N1CCCC(=O)N1CCCCC1CCO (centres undefined)	-30.8% (active)
O=C(Nc1ccc2nc(SCC(=O)N3CCCc4ccccc43)sc2c1)c1ccc(F)cc1	-9.64% (inactive)

Compound	activity change, negative = inhibition
Cc1ccc(Cl)cc1NC(=O)CCS(=O)(=O)c1ccc(Br)s1	6.29% (inactive)
CC(=O)Nc1cc(C(=O)NCc2ccc(F)cc2Cl)ccc1Sc1ccc(Cl)cc1	9.87% (inactive)
O=C(CN1C(=O)NC2(CCCC2)C1=O)OCCOc1ccc(F)cc1	-6.87% (inactive)
COc1ccc(CN(C)C(=O)CC(c2ccccc2)c2ccccc2)cc1	-31.6% (active)
CC(=O)c1cccc(NC(=O)c2nc(-c3ccccc3)n(-c3cccc(C)c3)n2)c1	-15.7% (inactive)
O=C(CN1C(=O)COc2ccccc21)NCCN1CCc2ccccc2C1	-39.4% (active)
Cc1cccc2c1-c1sc(C(=O)NCCCN3CCc4ccccc4C3)cc1CO2	-31.8% (active)
O=C(COc1ccc(Cl)cc1)Nc1ccc(-c2nc3cc(Cl)ccc3o2)c(O)c1	3.9% (inactive)
O=C(Nc1ccc(Oc2ccccc2)cc1)C1CCN(S(=O)(=O)c2ccc(Cl)cc2)CC1	-14.4% (inactive)
Cc1oc2ccc(O)c(CN3CCC(C)CC3)c2c1C(=O)Nc1ccccc1	7.02% (inactive)
CCN(CC(=O)NCc1cccs1)C(=O)c1ccc(OC)c(S(=O)(=O)N2CCOCC2)c1	2.75% (inactive)
COc1ccc(C(=O)COC(=O)c2ccc([N+](=O)[O-])s2)cc1OC	3.97% (inactive)
Cc1cccc(OCCSc2nc3ccccc3n2CC(=O)N2CCCCC2)c1C	-17.2% (inactive)
CCOc1ccccc1NC(=O)C1CCCN(S(=O)(=O)c2cn(C)cn2)C1 (centres undefined)	-15.7% (inactive)
CCOC(=O)c1ccc(NC(=O)C2CC(=O)NC(=Nc3ccc(C)c(C)c3)S2)cc1 (centres undefined)	-1.43% (inactive)
Cc1cc(NS(=O)(=O)c2ccccc2)no1	-52.3% (active)
O=C(Nc1ccccc1)O/N=C1/CCCc2occc21	7.6% (inactive)
Fc1ccc2[nH]c3c(N4CCN(Cc5ccc6c(c5)OCO6)CC4)ncnc3c2c1	-7.57% (inactive)
CCc1cccc(NC(=O)CSc2nccn2C)c1	6.16% (inactive)
Cc1cccc(NC(=O)CSc2nc3c([nH]c4ccccc43)c(=O)n2-c2cc(C)cc(C)c2)c1	23.9% (inactive)
